Results filed as inconclusive are left out. Entries that show only a call come without a potency. Calls of active or inactive are those of the source. Calls come from the whole dose curve; as a rule, active = well fitted inhibition curve with a large enough effect; inconclusive = small, poorly fitted or top-dose-only effect; inactive = no such curve, though single readings can be large or run the other way. Where a SMILES comes first, the peptide text is derived from it. [ ]: non-standard residue; d: D form. PhLac = O=C(O)[CH](O)Cc1ccccc1; NMeV = CN[CH](C(=O)O)C(C)C

Experimental findings from PubChem BioAssay (NCATS) are described below.

The assay is described as follows: P-glycoprotein substrates identified in KB-3-1 adenocarcinoma cell line, qHTS therapeutic library screen (AID 1346986). Note: nearly all actives have a fitted effect of over 60% in size. To be noted: KB-3-1 parental cells viability, CellTiter-Glo, 72 h; series mostly up to 44.5 µM. In a few lines: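 Resistance attributable to P-gp was assessed by comparing AC50 in KB-8-5-11 with parental KB-3-1 and by tariquidar reversal. Cells were exposed 72 h and viability read by CellTiter-Glo.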
In general terms: qHTS replaces the single test concentration by a dilution series.
With `COC(=O)C1=COC(O[C@@H]2O[C@H](CO)[C@@H](O)[C@H](O)[C@H]2O)/C(=C\COC(=O)c2ccc(OC3OC(CO)C(O)C(O)C3O)c(OC)c2)C1CC(=O)OCCc1ccc(O)cc1` (stereo partly drawn), the outcome is “inactive [at 9.29 µM]”. Consider `CO/N=C(/C(=O)N[C@@H]1C(=O)N2C(C(=O)O)=C(CSC(=O)c3ccco3)CS[C@H]12)c1csc(N)n1`, for which the Potency result was “inactive”.

For `CC(=O)O[C@@H]1[C@H]2[C@@H](OC(=O)c3ccccc3)[C@@H](C)C[C@]2(O)[C@H](OC(C)=O)[C@@]2(C)[C@@H]3CC(C)(C)C(=O)[C@]3(OC(C)=O)C[C@@]12C`, the Potency entry is “inactive”. The same measure, in the same setting: next, `CC(C)CC(=O)n1cc(C(N)=O)c(=O)cc1C(O)c1ccccc1` (stereo not drawn): “inactive”; `CC1(C)CCC(C)(C)c2cc([C@@H](O)C(=O)Nc3ccc(C(=O)O)cc3F)ccc21`: “inactive”.

As for `CC1(CO)CC[C@]2(C(=O)O[C@@H]3O[C@H](CO)[C@@H](O)[C@H](O)[C@H]3O)CC[C@]3(C)C(=CCC4[C@@]5(C)C[C@H](O)[C@H](O[C@@H]6OC[C@@H](O)[C@H](O)[C@H]6O)[C@@](C)(CO)C5CC[C@]43C)C2C1` (stereo partly drawn), the outcome is “inactive [at 9.29 µM]”.

With `C=C1CCC2C(C)(COC3OC(COC(=O)CC(=O)O)C(O)C(O)C3O)CCCC2(C)C1CCC1=CCOC1=O` (stereo not drawn), the Potency entry is “inactive”. The same measure, in the same setting: next, `CC1(C)CC[C@]2(C(=O)O)CC[C@]3(C)C(=CCC4[C@@]5(C)CC[C@H](O[C@@H]6O[C@H](C(=O)O)[C@@H](O)[C@H](O)[C@H]6O)C(C)(CO)C5CC[C@]43C)C2C1` (stereo partly drawn): “inactive”; `COC1C2=C(COC2=O)C2(C)CCCC(C)(CO)C2C1OC(=O)c1ccccc1` (stereo not drawn): “inactive”.

As for `COc1cc(COC2OC(CO)C(O)C(O)C2O)cc(OC)c1O` (stereo not drawn), the Potency entry was “inactive”. Regarding `CC(=O)O[C@H]1CC[C@@]2(CI)C(=CC[C@@H]3[C@@H]2CC[C@]2(C)[C@@H]([C@H](C)CCCC(C)C)CC[C@@H]32)C1`, the outcome is “inactive [at 9.29 µM]”. Take `C=C1C2=CC(O)C(C)C1(C)CC/C(C)=C/CCC1(C)OC1C2=O` (stereo not drawn): the Potency result was “inactive”. Consider `CC(C)C1=CCC(C)(O)C(OC2OC(CO)C(O)C(O)C2O)C1` (stereo not drawn), for which the Potency entry was “inactive”. `CC12CCC3C(C)(C)C(O)CCC3(C)C1Cc1c(oc(C(=O)O)cc1=O)O2` (stereo not drawn): the Potency result is “inactive”.

Turning to `COc1ccccc1[C@@H]1C2=C(CC(C)(C)CC2=O)Nc2n[nH]c(C(F)(F)F)c21`, the Potency result is “inactive”. Regarding `O=C(/C=C/c1ccccc1)OCC1=CC[C@@H]2C(C(=O)O)=CO[C@@H](O[C@@H]3O[C@H](CO)[C@@H](O)[C@H](O)[C@H]3O)[C@H]12`, the Potency entry was “inactive”.

Consider `COC1CC(OC2CCC3(C)C(=CCC4C3CCC3(C)C(C(C)O)CCC43O)C2)OC(C)C1OC1OC(C)C(OC2OC(COC3OC(COC4OC(CO)C(O)C(O)C4O)C(O)C(O)C3O)C(O)C(O)C2O)C(OC)C1O` (stereo not drawn), for which the outcome is “inactive [at 9.29 µM]”. As for `C[C@@H]1O[C@@H](O[C@@H]2[C@@H](O)[C@@H](O)[C@H](O[C@@H]3[C@@H](O)[C@@H](O[C@]4(CO)O[C@H](CO)[C@@H](O)[C@@H]4OC(=O)/C=C/c4ccc(O)cc4)O[C@H](CO)[C@H]3OC(=O)/C=C/c3ccc(O)cc3)O[C@H]2C)[C@H](O)[C@H](O)[C@H]1O`, the outcome was “inactive [at 9.29 µM]”. Take `Cc1ccc(Sc2cncc3sc(C(N)=O)cc23)cc1`: the Potency entry was “inactive”. For the molecule `CC(=O)O[C@H]1C[C@@H]2[C@]3(CC[C@]4(C)[C@@H](C5(C)CCC(C(C)(C)O)O5)[C@@H](O)C[C@@]24C)C[C@@]32CC[C@H](O[C@@H]3OC[C@@H](O)[C@H](O)[C@H]3O)C(C)(C)[C@H]12` (stereo partly drawn), the Potency entry is “inactive”. `COC1=CC(=O)O[C@@H](/C=C/c2ccccc2)[C@@H]1O`: the Potency result is “inactive”.

Turning to `CNC(=O)O[C@H]1COc2ccc(N3CCN(C4COC4)CC3)cc2[C@@H]1NC(=O)c1ccc(F)cc1`, the Potency result was “inactive”. On the same count and under the same terms, next, `CCC(=O)N[C@@H]1Cc2ccccc2[C@H](c2ccccc2)C1`: “inactive”.

As to `CC1=C2C3OC(=O)C(C)C3(O)CCC2(C)CCC1=O` (stereo not drawn), the Potency entry is “inactive”. `CCC(C)C(=O)O[C@@H]1[C@@H](O)[C@@H](O[C@H]2O[C@H](CO)[C@@H](O)[C@H](O)[C@H]2O)O[C@H](CO)[C@H]1O` (stereo partly drawn): the Potency result is “inactive”. For `C=C1C(O[C@@H]2O[C@H](CO)[C@@H](O)[C@H](O)[C@@H]2O)CC2C(C)(C)C(O)CCC2(C)C1CC/C(C)=C\CO` (stereo partly drawn), the Potency result is “inactive”. For the molecule `C/C=C(\C)C(=O)O[C@H]1[C@H](O)[C@]2(COC(C)=O)[C@H](O)C[C@]3(C)C(=CCC4[C@@]5(C)CC[C@H](O[C@@H]6O[C@H](C(=O)O)[C@@H](O[C@@H]7O[C@H](CO)[C@@H](O)[C@H](O)[C@H]7O)[C@H](O)[C@H]6O[C@@H]6O[C@H](CO)[C@@H](O)[C@H](O)[C@H]6O)[C@](C)(CO)C5CC[C@]43C)[C@@H]2CC1(C)C` (stereo partly drawn), the outcome was “inactive [at 9.29 µM]”. With `C[C@@H]1O[C@@H](O[C@H]2[C@H](OC(=O)C34CCC(C)(C)CC3C3=CCC5C6(C)CC(O)C(O[C@@H]7O[C@H](CO)[C@@H](O)[C@H](O)[C@H]7O)C(C)(C(=O)O)C6CCC5(C)C3(CO)CC4)O[C@H](C)[C@H](O)[C@@H]2O)[C@H](O)[C@H](O)[C@H]1O[C@@H]1OC[C@@H](O)[C@H](O)[C@H]1O` (stereo partly drawn), the outcome is “inactive [at 9.29 µM]”. Regarding `C=C1CC2(C(=O)O)CC1CCC2C1(C)CCCC2(C)C(=O)OC(O)C21` (stereo not drawn), the Potency entry was “inactive”. For the molecule `CC(C)C(C(=O)N1CCCC1C(=O)O)N(C)C(=O)C(O)Cc1ccccc1` (stereo not drawn) (H-[PhLac]-[NMeV]-Pro-OH; configuration not given here), the Potency result is “inactive”. Turning to `C=CC(C)(O)CC/C=C(\C)C(=O)OCC1OC(OC2CCC3(C)C(CCC4(C)C3CC=C3C5CC(C)(C)C(O)CC5(C(=O)O)CCC34C)C2(C)C)C(O)C(OC2OC(CO)C(O)C(OC3OC(CO)C(O)C(OC4OC(COC5OC(CO)C(O)C(O)C5O)C(O)C(O)C4O)C3O)C2O)C1O` (stereo not drawn), the outcome is “inactive [at 9.29 µM]”.

Regarding `CC(=O)C1CCC2(C)C3=C(CCC12C)C1(C)CCC(=O)C(C)(C)C1CC3` (stereo not drawn), the Potency result is “inactive”. For `CC(=O)NC(CCC(=O)O)C(=O)NCCc1ccc(O)cc1` (stereo not drawn), the Potency result is “inactive”. Consider `NC1CCC(N[C@@H]2C[C@H]2c2ccccc2)CC1` (stereo partly drawn), for which the Potency entry is “inactive”. With `COc1cc(/C=C/C(=O)OC2CC(C)=C(C(=O)O)/C2=C/CO[C@@H]2O[C@H](CO)[C@@H](O)[C@H](O)[C@H]2O)ccc1O` (stereo partly drawn), the Potency entry was “inactive”.

Regarding `C[C@@H](O)[C@H](N)C(=O)N1CCC[C@H]1C(=O)N1CCC[C@H]1C(=O)N[C@H](C(N)=O)[C@@H](C)O` (H-TPPT-NH2), the outcome is “inactive [at 9.29 µM]”. Turning to `OC[C@H]1O[C@@H](Oc2cc(O)cc(/C=C/c3ccc(O)cc3)c2)[C@H](O)[C@@H](O)[C@@H]1O`, the Potency result was “inactive”. `O=C(O[C@@H]1O[C@H](CO)[C@@H](O)[C@H](O)[C@H]1O)c1c(O)cc(O)cc1/C=C/c1ccccc1`: the Potency result is “inactive”.
